Source: PubChem BioAssay
Several values for one entry are separate records, joined by “and”; a condition that tells them apart may be missing. Equal entries are not always repeated. Activity calls are given as the source filed them.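 Rule for the calls, unless noted: active = compounds whose cell count with miR-34 switched on is under 0.7 times the count with it off; inactive = the rest.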

Columns and labels:
[1] = EMT-state selective cytotoxicity in co-culture – imaging, PC-3E GFP, TEM4-18 mCherry, primary screen (AID 1345086;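 active = compounds killing one labelled cell type while sparing the other, by normalised counts and ratio limits, not self-fluorescent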;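 for all read-outs here: cells exposed to compound for 72 h before imaging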;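 for red/green cell ratio (normalised): normalised mesenchymal count divided by normalised epithelial count so high means epithelial killing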); details: PC-3E GFP / TEM4-18 mCherry co-culture, imaging cell counts, at 1 µM; for red/green cell ratio (normalised): actives lie on both sides, counts scaled to control wells, 1 = unselective
[2] = viability loss with induced miR-34 in A549 – imaging, A549 dox-inducible miR-34, nuclei and caspase counts, primary screen (AID 1347080); details: A549 miR-34 inducible, Hoechst nuclei count, 48 h
[3] = target: NAD(+) hydrolase SARM1 (Homo sapiens) (UniProt Q6SZW1); assay: blocking NAD cleavage by SARM1 SAM-TIR – cell lysate, NAD-Glo luminescence (AID 1508614;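 active = compound whose remaining NAD level is above about 45 nM, limit read from the data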;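 note: higher remaining NAD means stronger inhibition of SARM1 NADase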); details: SAM-TIR HEK293T lysate NADase, at 1 µM, stronger effect = higher value
NAD(+) hydrolase SARM1 (Homo sapiens), sequence (Q6SZW1 whole entry, looked up): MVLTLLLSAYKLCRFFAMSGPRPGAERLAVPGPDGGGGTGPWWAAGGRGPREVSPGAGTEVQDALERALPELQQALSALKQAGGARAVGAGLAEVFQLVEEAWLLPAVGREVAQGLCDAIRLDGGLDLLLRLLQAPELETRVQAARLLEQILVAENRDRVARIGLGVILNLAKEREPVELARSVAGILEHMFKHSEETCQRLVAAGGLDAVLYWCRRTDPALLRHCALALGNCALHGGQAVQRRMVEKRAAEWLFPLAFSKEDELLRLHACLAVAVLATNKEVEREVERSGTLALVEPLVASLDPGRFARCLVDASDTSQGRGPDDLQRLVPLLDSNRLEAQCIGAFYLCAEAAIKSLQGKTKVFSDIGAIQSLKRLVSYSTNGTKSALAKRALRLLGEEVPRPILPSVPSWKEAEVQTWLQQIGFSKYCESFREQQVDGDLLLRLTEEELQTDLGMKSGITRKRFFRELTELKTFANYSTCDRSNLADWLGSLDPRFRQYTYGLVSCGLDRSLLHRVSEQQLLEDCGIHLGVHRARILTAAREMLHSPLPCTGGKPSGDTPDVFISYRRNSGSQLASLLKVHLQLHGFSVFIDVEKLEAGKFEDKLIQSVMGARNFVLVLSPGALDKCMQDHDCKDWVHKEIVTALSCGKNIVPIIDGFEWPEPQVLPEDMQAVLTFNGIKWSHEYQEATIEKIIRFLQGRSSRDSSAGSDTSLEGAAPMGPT

[4] = P. berghei load reduction in hepatocytes – cell-based, HepG2, luciferase luminescence, HepG2 viability, primary screen (AID 624349; in the data active = parasite load remaining mostly below about 12%, no sharp cut-off; inactive = mostly above about 10%;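 note: 100% = mean of DMSO negative control wells on the same plate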); details: P. berghei liver stage in HepG2, luciferase luminescence, concentration not given here; parasite load remaining: stronger effect = lower value; viability: measured here: HepG2 viability without parasites
[5] = MELAS cybrid and Rieske KO viability enhancers – cell-based, MELAS cybrids, Rieske KO mouse fibroblasts, CellTiter-Glo, primary screen (AID 1508586;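 active = mean z-score across replicates of 1.96 or higher in either the MELAS or the Rieske mutant cell line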;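 note: z relative to plate mean and SD of compound and empty wells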); details: low glucose
[6] = galactose survival enhancers in mitochondrial complex I cybrids – cell-based, galactose medium, ATP luminescence, primary screen (AID 1645843;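 active = z-score of at least 1.8 in each of two replicates, scored against plate mean and spread of sample wells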;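 note: positive z means more ATP and so rescue of galactose-driven cybrid death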); details: complex I mutant cybrid cells, 72 h, stronger effect = higher value
[7] = compounds altering viability of human ES cells (AID 493140; call rule not given here;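 note: cells exposed to compounds for four days before counting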); details: human embryonic stem cell survival screen; stronger effect = higher value
[8] = target: Mitogen-activated protein kinase 7 (Homo sapiens) (UniProt Q13164); assay: Gal4-ERK5 driven luciferase induction – cell-based, HTS, primary screen (AID 1508626;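 active = luciferase signal above three times the same-plate solvent-only control wells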;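 note: luciferase driven by Gal4-ERK5 fusion binding five Gal4 sites before minimal TATA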); details: HeLa Gal4-ERK5 transactivation, 18 h, at 5 µM, stronger effect = higher value
Mitogen-activated protein kinase 7 (Homo sapiens), sequence (Q13164 whole entry, looked up, the tested form may be a part): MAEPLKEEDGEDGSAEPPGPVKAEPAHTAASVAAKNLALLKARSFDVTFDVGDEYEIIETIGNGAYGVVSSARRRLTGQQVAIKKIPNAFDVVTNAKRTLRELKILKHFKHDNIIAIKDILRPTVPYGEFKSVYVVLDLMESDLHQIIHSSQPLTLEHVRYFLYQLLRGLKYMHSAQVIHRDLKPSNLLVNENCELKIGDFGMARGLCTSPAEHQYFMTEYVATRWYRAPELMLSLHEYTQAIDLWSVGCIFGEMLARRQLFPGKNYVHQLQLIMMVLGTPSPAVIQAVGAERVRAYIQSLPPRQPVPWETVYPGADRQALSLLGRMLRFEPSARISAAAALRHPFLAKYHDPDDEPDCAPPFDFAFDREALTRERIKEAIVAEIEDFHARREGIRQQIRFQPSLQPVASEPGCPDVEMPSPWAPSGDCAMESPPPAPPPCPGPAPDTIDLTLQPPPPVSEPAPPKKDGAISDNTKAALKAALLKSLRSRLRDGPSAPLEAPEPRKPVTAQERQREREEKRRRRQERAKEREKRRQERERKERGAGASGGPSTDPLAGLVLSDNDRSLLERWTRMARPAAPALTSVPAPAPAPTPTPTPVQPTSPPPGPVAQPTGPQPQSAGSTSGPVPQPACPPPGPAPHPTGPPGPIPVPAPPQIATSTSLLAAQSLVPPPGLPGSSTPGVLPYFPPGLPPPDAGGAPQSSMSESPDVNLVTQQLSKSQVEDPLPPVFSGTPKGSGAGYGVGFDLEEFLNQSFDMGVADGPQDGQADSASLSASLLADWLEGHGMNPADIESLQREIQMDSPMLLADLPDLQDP

[9] = measured here: epithelial PC-3E GFP cell survival
[10] = measured here: mesenchymal TEM4-18 mCherry cell survival
[11] = stronger effect = lower value, cell number ratio, induced over uninduced
[12] = measured here: relative caspase fold change +Dox/-Dox
[13] = measured here: total cells with miR-34 induction, stronger effect = lower value
[14] = measured here: total cells without miR-34 induction
[15] = MELAS cybrid survival, CellTiter-Glo 48 h, stronger effect = higher value
[16] = Rieske KO mouse fibroblast survival, CellTiter-Glo 72 h

SMILES	red/green cell ratio (normalised) [1]	normalised cell number [1, 9]	normalised cell number [1, 10]	fold change [2, 11]	fold change [2, 12]	cell count [2, 13]	cell count [2, 14]	remaining NAD [3]	parasite load remaining [4]	viability [4]	z-score [5, 15]	z-score [5, 16]	z-score [6]	survival [7]	luciferase signal [8]
CN(C)c1cnccn1	1.02 (inactive)	0.95	0.97	0.783 (inactive)	1.07	6710	8560	10 nM (inactive)	–	–	–	–	–	–	–
CC1(C)OC(=O)C(OCC2CC2)=C1c1ccc(S(C)(=O)=O)cc1	1.08 (inactive)	1.02	1.1	0.945 (inactive)	0.86	8900	9420	10 nM (inactive)	–	–	–	–	–	–	–
CC(CCc1ccc(O)cc1)NCC(O)c1ccc(O)cc1 (centres undefined)	0.98 (inactive)	0.86	0.84	0.934 (inactive) and 0.886 (inactive)	0.997 and 0.914	8460 and 9910	9050 and 11200	10 nM (inactive)	46.7% (inactive)	106%	0.268 (inactive)	0.193	0.065 (inactive)	–	–
CCCCCCCCCCCCCCCC(=O)OCC(O)[C@H]1OC(=O)C(O)=C1O (some centres undefined)	1.11 (inactive)	1.1	1.22	1.02 (inactive) and 0.87 (inactive)	0.52 and 0.622	7640 and 11300	7530 and 13000	–	30.5% (inactive)	230%	-0.179 (inactive)	-0.164	–	–	–
Nc1ccccc1S(N)(=O)=O	0.77 (inactive)	1.18	0.91	0.888 (inactive)	1.35	9840	11100	–	63.3% (inactive)	93.8%	0.695 (inactive)	-0.362	–	5.17 (inactive)	–
OCc1ccccc1	0.94 (inactive)	1.12	1.05	0.891 (inactive)	0.934	8280	9290	10 nM (inactive)	–	–	–	–	–	–	–
Cc1c(C)c2c(c(C)c1O)CCC(C)(C(=O)O)O2 (centres undefined)	0.84 (inactive)	1.17	0.98	0.854 (inactive)	1.44	8370	9800	–	201% (inactive) and 66.3% (inactive)	117% and 76.7%	-0.259 (inactive)	-0.0183	–	0.667 (inactive)	–
CC(C)[C@H](N)C(=O)OCC(CO)OCn1cnc2c(=O)[nH]c(N)nc21 (some centres undefined)	0.79 (inactive)	1.28	1.01	0.935 (inactive)	0.843	8710	9320	10 nM (inactive)	–	–	–	–	–	–	–
CC1=C(/C=C/C(C)=C/C=C/C(C)=C/C=C/C=C(C)/C=C/C=C(C)/C=C/C2=C(C)C(=O)CCC2(C)C)C(C)(C)CCC1=O	1.05 (inactive)	0.85	0.9	0.905 (inactive)	1.09	10100	11200	–	32.7% (inactive)	102%	0.499 (inactive)	1.32	0.415 (inactive)	–	100 AU (inactive)
CO[C@H](C(=O)[C@@H](O)[C@@H](C)O)[C@@H]1Cc2cc3cc(O[C@H]4C[C@@H](O[C@H]5C[C@@H](O)[C@H](O)[C@@H](C)O5)[C@@H](O)[C@@H](C)O4)c(C)c(O)c3c(O)c2C(=O)[C@H]1O[C@H]1C[C@@H](O[C@H]2C[C@@H](O[C@H]3C[C@](C)(O)[C@H](O)[C@@H](C)O3)[C@H](O)[C@@H](C)O2)[C@H](O)[C@@H](C)O1	0.96 (inactive)	0.29	0.28	0.97 (inactive)	0.963	2240	2320	–	-0.08% (active)	93%	7.83 (active)	-1.51	-1.89 (inactive)	–	–
NC(N)=NCC1COC2(CCCCC2)O1 (centres undefined)	1.08 (inactive)	1.11	1.2	0.907 (inactive)	1.21	9550	10500	10 nM (inactive)	70.3% (inactive)	91.8%	0.764 (inactive)	0.202	–	5.58 (inactive)	–
O=C1/C(=C/c2cccs2)CCC/C1=C\c1cccs1	1 (inactive)	0.96	0.97	0.964 (inactive)	1.06	7510	7800	10 nM (inactive)	–	–	–	–	–	–	–
CC(=O)C1C(=O)C=C(C)OC1=O (centres undefined)	1.08 (inactive)	0.99	1.07	0.96 (inactive)	0.723	9120	9500	10 nM (inactive)	–	–	–	–	–	–	–
CCN(CC)CCOCCOC(=O)C(CC)(CC)c1ccccc1	1.07 (inactive)	0.85	0.9	0.879 (inactive) and 0.86 (inactive)	0.849 and 0.967	7300 and 7460	8310 and 8670	10 nM (inactive)	–	–	-0.986 (inactive)	-0.272	-0.65 (inactive)	–	–
FC(F)(Cl)C(F)(F)Cl	1.02 (inactive)	0.91	0.93	0.926 (inactive)	0.734	9510	10300	10 nM (inactive)	–	–	–	–	–	–	–
C=CCCCCCCCCC(=O)[O-].C=CCCCCCCCCC(=O)[O-].[Zn+2]	1.08 (inactive)	0.98	1.05	0.86 (inactive)	4.55	11700	13600	10 nM (inactive)	88.8% (inactive)	94.5%	–	–	–	–	48 AU (inactive)
